Pf growth 96h: inhibits malaria parasite growth, 96 h; P. falciparum luciferase reporter growth, 96 h; Potency, µM (highest dose often 28.7 µM), hits mostly inhibitors; 320,000 compounds, 6.9% hits
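Two parasite generations (96 h, 37 C, 5% CO2) of compound exposure in infected erythrocytes (0.05% parasitemia, 2% hematocrit). Luciferase-reporter P. falciparum; decreased luminescence indicates inhibited growth, aimed at apicoplast-acting delayed death.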
HCV inh: blocks hepatitis C virus; Huh7.5.1 HCVcc-Cre infection, luciferase reporter, 44 h; Potency, µM (highest dose often 41.8 µM), usual class: inhibitors; 340,000 compounds, 3.4% hits; AID 651820
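1,000 cells/well; 4 h culture; + compound; + HCVcc-Cre (~0.5 moi); 44 h; luciferase substrate, RT 15 min; read 15 sec.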
HCMV antiviral: inhibitors of human cytomegalovirus. HFF cells, HCMV-luciferase reporter, 72 h; stronger effect = lower value. activity change, negative = inhibition, % at 57.5 µM. 410,000 compounds, 4.5% hits. AID 1259415; in the data active = activity change below about -60%; inconclusive = no clear call, values can overlap the other calls; inactive = above about -39%
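HFF cells seeded 16 h at 37C, treated with compounds, infected with luciferase-reporter HCMV at MOI 1 PFU/cell; luciferase read at 72 h post infection, normalized to buffer-only and Salinomycin controls.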
Pf growth 48h: inhibits P. falciparum growth in the first generation, 48 h; P. falciparum luciferase growth in erythrocytes, 48 h; Potency, µM (top dose mostly 28.7 µM), usual class: inhibitors; 310,000 compounds, 5.9% hits; AID 504832
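First compound was added to culture medium, then infected red cells at 0.1% parasitemia and 2% hematocrit (final). After incubation at 37 C under 5% CO2, luciferase detection reagent was dispensed and light output recorded.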
Large screens that a line does not name were inactive. The list is not random: actives were taken first. Their share in the collection is about 13%. Unless noted, calls follow the shape of the dose curve; as a rule, active = well fitted inhibition curve with a large enough effect; inconclusive = small, poorly fitted or top-dose-only effect, or another doubt; inactive = no such curve, though single readings can be large or run the other way.

CC1=C(c2ccc(C)c(C)c2)S(=O)(=O)N=C1N1CCC(C(=O)N2CCC(C)CC2)CC1	none (no result: Pf growth 96h, HCV inh, Pf growth 48h)
Cc1ccc(Cl)c(NC(=O)Nc2csc3c2CCCC3)c1	none (no result: Pf growth 96h, HCV inh, Pf growth 48h)
COc1ccc(Nc2sc(C(=O)c3ccccc3)c(N)c2C(=O)Nc2cc(C)ccc2C)c(OC)c1	HCMV antiviral -74 (no result: Pf growth 96h, HCV inh, Pf growth 48h)
NC(=O)CC(NC(=O)Cc1cccc2ccccc12)c1ccc(NC2CCN(Cc3ccccc3)CC2)c([N+](=O)[O-])c1 (centres undefined)	Pf growth 96h inconclusive
Clc1ccc(-c2nc(NCCCN3CCOCC3)c3ccccc3n2)cc1	Pf growth 96h inconclusive, Pf growth 48h inconclusive
COc1ccc(CC(NC(C)=O)C(=O)NC2CCN(c3c(Cc4ccccc4)c(C)nc4ncnn34)CC2)c(OC)c1 (centres undefined)	none
COc1ccc(NC(=O)c2ccc(C)cc2)cc1	Pf growth 96h inconclusive
O=C(Cn1cnc2cc([N+](=O)[O-])ccc2c1=O)Nc1cccc(S(=O)(=O)N2CCCCC2)c1	HCV inh 5.6µM, HCMV antiviral inconclusive (no result: Pf growth 96h, Pf growth 48h)
Cn1cc(C(=O)NCc2cccnc2)c(=O)c2cc(S(=O)(=O)N3CCCCCC3)ccc21	Pf growth 96h 6.6µM (no result: HCV inh, HCMV antiviral)
Cn1c(SCC(=O)N2CCN(Cc3ccccc3)CC2)nnc1-c1ccncc1	Pf growth 96h 2.9µM
Cc1nn(-c2ccc(Cl)cc2)c2nc(-c3cccnc3)cc(C(F)(F)F)c12	none (no result: Pf growth 96h, HCV inh, Pf growth 48h)
Cc1cccc(NC(c2ccccc2C)c2ccc3ccc(C)nc3c2O)n1 (centres undefined)	none (no result: Pf growth 96h, HCV inh, Pf growth 48h)
Cc1ccc(C(=O)Nc2cccc(S(=O)(=O)N3CCCCC3)c2)cc1S(=O)(=O)N1CCOCC1	HCV inh 8.9µM (no result: Pf growth 96h, Pf growth 48h)
O=C(CN1C(=O)/C(=C/c2ccco2)SC1=S)Nc1ccc(O)c(C(=O)O)c1	Pf growth 96h 15µM
CCCCN(C)CC(O)Cn1cc(/C=C/C(=O)c2cccs2)c2ccccc21 (centres undefined)	Pf growth 96h 4.15µM, HCV inh inconclusive, Pf growth 48h 8.28µM (no result: HCMV antiviral)
C=CCn1c(O)c(N=NC(=S)Nc2ccccc2F)c2ccccc21	HCV inh 10µM, HCMV antiviral -93, Pf growth 48h inconclusive
O=C(NCCc1ccccn1)c1ccc(OC2CCN(Cc3ccccn3)CC2)cc1	none
COc1cccc(Nc2sc(C(=O)c3ccc(Cl)cc3)c(N)c2C(=O)NCc2ccc(C)cc2)c1	HCMV antiviral -80 (no result: Pf growth 96h, HCV inh, Pf growth 48h)
Cc1ccc(CNC(=O)C2CCN(C(=O)c3cnn(-c4ccccc4)c3-n3cccc3)CC2)cc1	none (no result: Pf growth 96h, HCV inh, Pf growth 48h)
O=C(N[C@H](C(=O)N1CCC[C@H]1C(=O)NCCc1ccccc1Cl)C1CCCCC1)c1cccs1	none (no result: Pf growth 96h, HCV inh, Pf growth 48h)
Cc1noc(C)c1COC(=O)c1cccc(S(=O)(=O)N2c3ccccc3CC2C)c1 (centres undefined)	HCV inh 11µM, Pf growth 48h inconclusive
CCN(CC)CCC(=O)N1C/C(=C/c2ccccc2)C(=O)/C(=C\c2ccccc2)C1	HCV inh inconclusive, HCMV antiviral -100 (no result: Pf growth 96h, Pf growth 48h)
COCCn1c(CNC(=O)c2ccccc2C)nc2cccnc21	none (no result: Pf growth 96h, HCV inh, Pf growth 48h)
CC(C)N(C)Cc1cn(C)nc1-c1ccc(Oc2ccccc2)cc1	Pf growth 96h 5.2µM, HCV inh inconclusive
O=C(NCc1ccc(Cl)cc1)C1CCN(S(=O)(=O)c2ccc3c(c2)CCCN3C(=O)C2CCC2)CC1	none (no result: Pf growth 96h, HCV inh, Pf growth 48h)
COc1cc(C#N)ccc1OCC(=O)Nc1cccc(S(=O)(=O)N2CCCC2)c1	Pf growth 96h 8.3µM, Pf growth 48h 9.3µM
Fc1ccc2c(c1)C1C=CCC1C(c1cc3c(cc1Br)OCO3)N2 (centres undefined)	Pf growth 48h 5.22µM
CCOc1ccc(OCC)c(NC(=O)CN2CCN(CC)CC2)c1	none
CC(NC(=O)c1cn(C)c2ccc(S(=O)(=O)N3CCCC3)cc2c1=O)c1ccccc1 (centres undefined)	Pf growth 96h 12µM, Pf growth 48h 12µM
Cc1nn(-c2ccccc2)c(N2CCCCC2)c1/C=N/O	HCV inh inconclusive
COc1ccc(OC)c(Nc2nc(N(C)c3ccccc3)nc(N)c2[N+](=O)[O-])c1	Pf growth 96h inconclusive, HCV inh 5µM, Pf growth 48h inconclusive
Cc1ccc(OCCN2C(=O)C(=O)c3cc(C)ccc32)cc1	HCV inh inconclusive, HCMV antiviral -92
CN1c2ccccc2C(C)(C)[C@]12C=Cc1cc(O)ccc1O2	HCV inh 13µM, HCMV antiviral inconclusive, Pf growth 48h inconclusive (no result: Pf growth 96h)
COc1cccc(-c2nc(CSCC(=O)N3CCc4ccccc43)c(C)o2)c1	Pf growth 96h inconclusive, HCV inh inconclusive
Cc1nn2c(Nc3ccccc3)c3c(nc2c1-c1ccccc1)CCC3	Pf growth 96h 5.9µM, HCMV antiviral inconclusive
Cc1ccc(C)c(N2CCN(C(c3ccc(F)cc3)c3nnc(-c4ccccc4)o3)CC2)c1 (centres undefined)	none (no result: Pf growth 96h, HCV inh, Pf growth 48h)
Cc1ccc(C)c(NC(=O)CN(Cc2ccccc2)S(=O)(=O)c2ccc3nc(C)sc3c2)c1	none (no result: Pf growth 96h, HCV inh, Pf growth 48h)
Cc1ccc2nc(-c3c[nH]c4ccccc34)c(Nc3ccccc3)n2c1	none (no result: Pf growth 96h, HCV inh, Pf growth 48h)
CCOC(=O)c1c(C)c(C(=O)NCCc2ccc(OC)cc2)c(C)n1CC	none (no result: Pf growth 96h, HCV inh, Pf growth 48h)
CC(=O)Nc1ccc(C)cc1-c1nc2ccccc2n(Cc2cccc(Br)c2)c1=O	none (no result: Pf growth 96h, HCV inh, Pf growth 48h)
COc1ccc(C(=O)Nc2ccc(NC(=O)c3cnccn3)cn2)cc1	HCV inh 13µM
CC1CC(=O)c2c(cc3c(-c4c(O)cc(O)c5c(O)c6c(cc45)OC(C)CC6=O)c(O)cc(O)c3c2O)O1 (centres undefined)	HCV inh 4.5µM, Pf growth 48h 0.41µM (no result: HCMV antiviral)
Cc1ccc(F)c([C@H]2C3C=CCC(c4ccccc4)C3C(=O)N2Cc2ccccc2)c1 (some centres undefined)	Pf growth 96h inconclusive, Pf growth 48h 12µM
COc1cc(C(=O)Nc2ccc3c(c2)ncn3C(C)(C)C)cc(OC)c1OC	Pf growth 96h inconclusive, HCV inh 12.6µM, Pf growth 48h inconclusive
O=C(Nc1ccc(C(=O)c2ccccc2)cc1)c1ccccc1	Pf growth 96h inconclusive, HCV inh 2.8µM
O=C(CSc1ccc([N+](=O)[O-])cc1)c1ccccc1	HCMV antiviral -73 (no result: Pf growth 96h, Pf growth 48h)
CCOC(=O)c1[nH]c(C)c(CCC(=O)NCc2ccc(OCC)cc2)c1C	none (no result: Pf growth 96h, HCV inh, Pf growth 48h)
Cc1nn2c(NCCCN(C)C)c3c(nc2c1-c1ccccc1)CCC3	Pf growth 96h 10µM, HCV inh inconclusive (no result: Pf growth 48h)
COc1ccc(NC(=O)c2oc3ccccc3c2NC(=O)c2cc(C)cc(C)c2)c(OC)c1	none (no result: Pf growth 96h, HCV inh, Pf growth 48h)
CCCOC(=O)c1ccc(N)cc1	none (no result: HCV inh, HCMV antiviral)
O=C(CNc1ccccc1)N/N=C/c1c(O)ccc2ccccc12	HCV inh 10µM, HCMV antiviral -89, Pf growth 48h inconclusive
Cn1c(=O)[nH]c(=O)c2c1nc(Br)n2Cc1cccc(Br)c1	Pf growth 96h inconclusive, HCV inh inconclusive, HCMV antiviral -82
OCCC1CN(Cc2cnc(-c3ccccc3)s2)CCN1C1CCCC1 (centres undefined)	HCV inh inconclusive, HCMV antiviral -65.6
CC1C(=O)N(Cc2ccc([N+](=O)[O-])cc2)c2ccccc2N1C(=O)c1c(F)cccc1F (centres undefined)	Pf growth 96h inconclusive, HCV inh inconclusive, HCMV antiviral inconclusive, Pf growth 48h 9.3µM

Bioassay records from PubChem BioAssay.
